Test results from PubChem BioAssay (NCATS).
Several values for one entry are separate records, joined by “and”; a condition that tells them apart may be missing. Equal values may be shown once. Inconclusive results are not listed. Activity calls are given as the source filed them. Unless noted, calls come from the whole dose curve; as a rule, active = well fitted curve in the direction sought with a large enough effect; inconclusive = small, poorly fitted or top-dose-only effect, or another doubt; inactive = no such curve, though single readings can be large; an effect the other way counts as inactive or inconclusive. Bridge positions count the residues as written; N and C are the ends. Square brackets hold non-standard residues; d marks the D form. Peptide text beside a SMILES is read from it. * marks the point of attachment. Octanoyl(6-Me) = CCC(C)CCCCC(=O)*; Dab = NCC[CH](N)C(=O)O

Experiments:
[1] = Cell Viability - SK-N-SH (AID 435; calls by dose curve;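 note: potency is the fitted concentration of half-maximal effect; compound exposure lasted 40 h at 37 °C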); settings: SK-N-SH neuroblastoma cell viability qHTS
Summary of the method: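 Human neuroblastoma line, 40 h exposure at 37 °C, ATP quantified via luciferase luminescence; DMSO and 100 uM tamoxifen define 0 and 100% inhibition for AC50 fitting.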

[2] = Cell Viability - Mesenchymal (AID 546); settings: mesenchymal cells viability, qHTS; activity change, negative = cytotoxicity: at 91.7 µM (top of the series);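 note: cells exposed to compound for 40 hours before reading; 0% = DMSO only and -100% = 100 µM tamoxifen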
Summary of the method: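 Normal human renal glomerulus-derived kidney mesenchymal cells, 1000 per well in complete medium, were treated with compounds for 40 hr at 37 °C. Viability was read as intracellular ATP by CellTiter-Glo luminescence; AC50 values came from Hill-equation fits of qHTS concentration-response data.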

[3] = Cell Viability - LYMP2-015 (AID 971); settings: LYMP2-015 lymphoblastoid cell viability; series mostly up to 92.2 µM;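 note: 0% = DMSO only and full effect = 92 µM tetraoctylammonium bromide; nearly all actives have a fitted effect of over 55% in size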
Summary of the method: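 Luminescent ATP read-out (CellTiter-Glo) served as the viability measure after lymphoblastoid cells were exposed to compounds for 24 hours at 37 C. Concentration-response data were fitted with the Hill equation to give AC50.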

[4] = Cell Viability - LYMP2-023 (AID 975); settings: LYMP2-023 lymphoblastoid cell viability; series mostly up to 92.2 µM;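 note: cellular ATP measured by luciferase luminescence as viability proxy; plate controls were DMSO only for no effect and 92 µM tetraoctylammonium bromide control for full effect; nearly all actives have a fitted effect of over 55% in size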
Summary of the method: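 2500 cells/well, 5 hr 37 C; cpd 24 hr 37 C; CellTiter-Glo, 30 min RT; luminescence. qHTS conc-response, Hill fit -> AC50. Pos ctrl tetraoctylammonium bromide.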

[5] = molecular target: ATP-dependent 6-phosphofructokinase (Trypanosoma brucei brucei) (UniProt O15648); assay: qHTS Assay to Find Inhibitors of T. brucei phosphofructokinase: hit validation (AID 492961);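 note: luminescence reports ADP formed as PFK phosphorylates fructose-6-phosphate with ATP; % is set by controls: 0 for no effect and ±100 for the full control effect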; settings: T. brucei PFK, ADP-Glo luminescence; series mostly up to 51.4 µM
Chain of ATP-dependent 6-phosphofructokinase (Trypanosoma brucei brucei) (O15648 whole entry, looked up): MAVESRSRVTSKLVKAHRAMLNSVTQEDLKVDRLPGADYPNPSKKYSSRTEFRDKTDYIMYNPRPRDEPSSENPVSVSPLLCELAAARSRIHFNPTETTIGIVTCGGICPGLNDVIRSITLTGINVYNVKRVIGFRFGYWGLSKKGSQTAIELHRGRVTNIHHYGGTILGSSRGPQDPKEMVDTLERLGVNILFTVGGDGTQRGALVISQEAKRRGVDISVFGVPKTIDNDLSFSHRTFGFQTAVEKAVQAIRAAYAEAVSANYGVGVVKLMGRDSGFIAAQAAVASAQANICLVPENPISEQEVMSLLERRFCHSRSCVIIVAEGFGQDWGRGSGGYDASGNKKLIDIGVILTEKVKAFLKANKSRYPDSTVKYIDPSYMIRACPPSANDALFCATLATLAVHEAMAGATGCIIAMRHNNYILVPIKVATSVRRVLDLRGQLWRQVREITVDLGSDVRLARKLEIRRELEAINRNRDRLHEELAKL
Summary of the method: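 PFK 1.25 nM, F6P 0.5 mM, ATP 0.1 mM, MgCl2 5 mM, 0.1 M TEA pH 8.0, Tween20 0.01%, BSA 0.1%; 45 min RT. ADP-Glo two-step detection, luminescence. qHTS titration; curve fitting with curve-class categorization.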

[6] = S16 Schwann cell viability assay (CellTiter-Glo assay) (AID 624031); settings: S16 rat Schwann cells viability, 24 h; series mostly up to 57.5 µM; note: nearly all actives have a fitted effect of over 70% in size; note: potency is the fitted concentration of half-maximal effect;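 for activity change, negative = cytotoxicity: native untransfected S16 rat Schwann cells; cellular ATP luminescence as a viability measure; plate controls were DMSO-treated cells for no effect and cell-free wells for full effect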
Summary of the method: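 Parental S16 cells, 24 h compound, 37 °C. ATP-luminescence viability; DMSO = 0% activity, empty wells as reference; curves classified by fit quality and efficacy.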

[7] = S16 Schwann cell PMP22 intronic element firefly luciferase assay (AID 624032); settings: S16 rat Schwann cells, PMP22 element FLuc, 24 h; series mostly up to 57.5 µM; note: nearly all actives have a fitted effect of over 30% in size; note: potency is the fitted concentration of half-maximal effect
Summary of the method: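 Rat S16 Schwann cells stably carrying a PMP22 intronic element-driven Fluc reporter were seeded overnight, then exposed to compounds for 24 h at 37 °C. Luminescence was normalized to PTC124 (positive control) and DMSO (0% activity).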

FAB9 = assay: qHTS profiling for inhibitors of Plasmodium falciparum proliferation (AID 504749); note: nearly all actives have a fitted effect of over 60% in size; note: potency is the fitted concentration of half-maximal effect; settings: P. falciparum in erythrocytes, SYBR Green DNA, 72 h; series mostly up to 28.7 µM
Summary of the method: (§1)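 Parasite proliferation within erythrocytes, 72 h exposure. Endpoint: SYBR Green I fluorescence after overnight lysis at room temperature. Controls: 0.29 uM artemisinin, DMSO.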

PC49 = assay: as above; settings: P. falciparum in erythrocytes, SYBR Green DNA, 72 h; series mostly up to 28.7 µM
Summary of the method: as §1

P93_24 = assay: as above; settings: P. falciparum in erythrocytes, SYBR Green DNA, 72 h; series mostly up to 28.7 µM
Summary of the method: as §1

PAD = assay: as above; settings: P. falciparum in erythrocytes, SYBR Green DNA, 72 h; series mostly up to 28.7 µM
Summary of the method: as §1

TAB113 = assay: as above; settings: P. falciparum in erythrocytes, SYBR Green DNA, 72 h; series mostly up to 28.7 µM
Summary of the method: as §1

TAB165 = assay: as above; settings: P. falciparum in erythrocytes, SYBR Green DNA, 72 h; series mostly up to 28.7 µM
Summary of the method: as §1

CP250 = assay: as above; settings: P. falciparum in erythrocytes, SYBR Green DNA, 72 h; series mostly up to 28.7 µM
Summary of the method: as §1

[8] = Cell Viability - N2a (AID 540); settings: N2a mouse neuroblastoma cell viability; activity change, negative = cytotoxicity: at 92.2 µM (top of the series);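 note: plate controls were DMSO alone for no effect and tamoxifen control for full effect; nearly all actives have a fitted effect of over 45% in size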
Summary of the method: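 Luminescent ATP signal (CellTiter-Glo, 20 min at room temperature) served as the viability read-out after N2a cells were treated with compounds for 40 hours at 37 °C. Concentration-response data were fitted to the Hill equation for AC50.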

[9] = Cell Viability - NIH 3T3 (AID 541); settings: NIH 3T3 cell viability, qHTS; activity change, negative = cytotoxicity: at 92.2 µM (top of the series);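 note: plate controls were DMSO alone for no effect and tamoxifen positive control for full effect; nearly all actives have a fitted effect of over 25% in size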
Summary of the method: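 Luminescent ATP signal (CellTiter-Glo) served as the viability read-out after NIH 3T3 cells were exposed to compounds over a concentration range for 40 hr at 37 °C. Hill-equation modelling of concentration-response data gave AC50.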

[10] = molecular target: Bile acid receptor (Homo sapiens) (UniProt Q96RI1); assay: qHTS assay for small molecule antagonists of farnesoid X receptor signaling (AID 588526; calls by dose curve; note: % is set by controls: 0 for no effect and ±100 for the full control effect); settings: HEK293T FXR-UAS-bla, beta-lactamase ratio, antagonist mode; series mostly up to 76.7 µM
Chain of Bile acid receptor (Homo sapiens) (Q96RI1 whole entry, looked up): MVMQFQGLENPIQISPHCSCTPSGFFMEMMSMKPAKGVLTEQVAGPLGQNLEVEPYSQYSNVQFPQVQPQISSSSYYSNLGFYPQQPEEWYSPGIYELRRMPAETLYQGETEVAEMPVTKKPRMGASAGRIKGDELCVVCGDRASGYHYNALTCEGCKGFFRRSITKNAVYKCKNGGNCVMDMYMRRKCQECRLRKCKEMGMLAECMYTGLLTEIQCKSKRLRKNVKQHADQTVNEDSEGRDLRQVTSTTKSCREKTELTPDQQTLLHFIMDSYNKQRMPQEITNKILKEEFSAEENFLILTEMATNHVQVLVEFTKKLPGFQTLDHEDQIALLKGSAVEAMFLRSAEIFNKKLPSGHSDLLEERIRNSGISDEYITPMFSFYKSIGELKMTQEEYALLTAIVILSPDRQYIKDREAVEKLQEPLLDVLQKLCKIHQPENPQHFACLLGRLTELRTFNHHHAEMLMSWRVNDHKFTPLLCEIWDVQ
Summary of the method: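 Concentration-response titrations were fitted to the Hill equation for half-maximal inhibition and maximal response, with data normalised to 50 uM chenodeoxycholic acid and DMSO control wells. Cells: FXR-UAS-bla HEK293T, dialyzed FBS.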

[11] = molecular target: Retinoic acid receptor RXR-alpha (Homo sapiens) (UniProt P19793); assay: qHTS assay for small molecule agonists of retinoid X receptor alpha signaling (AID 588544; calls by dose curve;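 note: 0% = DMSO basal wells and 100% = reference agonist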); settings: HEK293T RXRa-UAS-bla, beta-lactamase reporter, 18 h; series mostly up to 76.7 µM
Chain of Retinoic acid receptor RXR-alpha (Homo sapiens) (P19793 whole entry, looked up): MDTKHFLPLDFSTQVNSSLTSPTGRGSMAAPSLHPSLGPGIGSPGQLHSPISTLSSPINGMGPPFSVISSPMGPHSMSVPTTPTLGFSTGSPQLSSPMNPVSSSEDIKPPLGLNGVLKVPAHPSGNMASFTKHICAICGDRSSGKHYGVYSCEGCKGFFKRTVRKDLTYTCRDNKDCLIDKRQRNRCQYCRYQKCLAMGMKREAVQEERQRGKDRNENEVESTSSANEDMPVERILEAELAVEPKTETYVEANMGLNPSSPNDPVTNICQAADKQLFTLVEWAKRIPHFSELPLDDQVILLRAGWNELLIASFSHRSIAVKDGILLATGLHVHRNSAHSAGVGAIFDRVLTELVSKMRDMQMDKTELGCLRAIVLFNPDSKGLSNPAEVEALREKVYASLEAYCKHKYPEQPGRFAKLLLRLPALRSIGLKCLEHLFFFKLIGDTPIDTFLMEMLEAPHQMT

[12] = qHTS assay for small molecule agonists of the antioxidant response element (ARE) signaling pathway (AID 651741; active = well fitted activation curve with a large enough effect in the signal ratio; the % refers to the signal ratio; note: % of control where 0% means no effect); settings: HepG2 ARE-bla reporter, beta-lactamase FRET ratio, 16 h; series mostly up to 96 µM
Summary of the method: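 Compounds in DMSO are pinned onto HepG2 ARE-bla cells (2,000/well) that were preincubated 5 h; plates stay 16 h at 37 C, then beta-lactamase activity is detected with LiveBLAzer B/G substrate by fluorescence.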

[13] = Cell Viability - HepG2 (AID 433; calls by dose curve;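 note: potency is the fitted concentration of half-maximal effect; potency for ATP loss meaning cytotoxicity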); settings: qHTS
Summary of the method: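 In this qHTS format, a 40 h, 37 °C compound incubation of HepG2 cells in complete medium precedes a 20 min CellTiter-Glo step at room temperature. Tamoxifen and doxorubicin serve as positive controls; Hill-equation fits yield AC50.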

O=C1CCc2ccccc2O1
inactive: Potency [1] > 92 µM | activity change, negative = cytotoxicity [2] 7.71% | Potency [3] | Potency [4]

O=NCc1ccc([N+](=O)[O-])o1
active: Potency [7] 12.8 µM
inactive: outcome [5] | Potency [6] | Potency (FAB9) | Potency (PC49)

CC(=O)O[C@@]12CO[C@@H]1C[C@H](O)[C@@]1(C)C(=O)[C@H](O)C3=C(C)[C@@H](OC(=O)C(O)[C@@H](NC(=O)OC(C)(C)C)c4ccccc4)C[C@@](O)([C@@H](OC(=O)c4ccccc4)[C@H]21)C3(C)C (some centres not stated)
active: Potency (P93_24) 0.0562 µM | Potency (PAD) 0.126 µM | Potency (TAB113) 0.0316 µM | Potency (TAB165) 0.141 µM
inactive: outcome [5]

CCC(C)CCCCC(=O)NC(CCN)C(=O)NC(C(=O)NC(CCN)C(=O)NC1CCNC(=O)C(C(C)O)NC(=O)C(CCN)NC(=O)C(CCN)NC(=O)C(CC(C)C)NC(=O)C(Cc2ccccc2)NC(=O)C(CCN)NC1=O)C(C)O (configuration not stated) ({Octanoyl(6-Me)}-[Dab]T[Dab][Dab][Dab]FL[Dab][Dab]T; lactam 4-C; configuration not given here)
inactive: Potency [7] | Potency (CP250) | Potency (FAB9) | Potency (PC49)

Cc1cc(CC(C)CC(C)(C)C)n(O)c(=O)c1 (configuration not stated)
inactive: outcome [5]
active: Potency [7] 16.1 µM | Potency (CP250) 1.12 µM | Potency (P93_24) 2.24 µM | Potency (PAD) 2.82 µM | Potency (TAB113) 2.82 µM | Potency (TAB165) 1.78 µM

O=S(=O)(O)c1ccccc1
inactive: Potency [1] > 92 µM | activity change, negative = cytotoxicity [8] -0.532% | Potency [9] | outcome [10] | outcome [11] | Potency [12]

CCN1/C(=C/C=C/C=C/c2sc3ccccc3[n+]2CC)Sc2ccccc21
active: Potency [6] 7.21 µM | Potency (CP250) 3.98 µM | Potency (FAB9) 3.16 µM | Potency (P93_24) 3.55 µM | Potency (PAD) 5.01 µM | Potency (PC49) 5.62 µM | Potency (TAB113) 5.01 µM | Potency (TAB165) 3.98 µM

O[C@@H]([C@H](O)[C@@H](O)CBr)[C@@H](O)CBr
inactive: Potency [13] > 92 µM | Potency [1] > 92 µM | activity change, negative = cytotoxicity [8] 11.7% | activity change, negative = cytotoxicity [2] 7.81%

CCC(=O)O[C@@H](OP(=O)(CCCCc1ccccc1)CC(=O)N1C[C@H](C2CCCCC2)C[C@H]1C(=O)O)C(C)C (some centres not stated)
inactive: outcome [5] | Potency [6] | Potency [7] | Potency (CP250) | Potency (FAB9) | Potency (PAD) | Potency (PC49) | Potency (TAB113) | Potency (TAB165)

CC1(C)S[C@@H]2[C@H](NC(=O)COc3ccccc3)C(=O)N2[C@H]1C(=O)O
inactive: outcome [5] | outcome [11] | Potency [7] | Potency (CP250) | Potency (FAB9) | Potency (P93_24) | Potency (PAD) | Potency (PC49) | Potency (TAB113) | Potency (TAB165)

CC1CCC(C(C)C)C(OC(=O)c2ccccc2O)C1 (configuration not stated)
inactive: outcome [5] | Potency [6] | Potency [7] | Potency (CP250) | Potency (FAB9) | Potency (P93_24) | Potency (PAD) | Potency (PC49) | Potency (TAB113) | Potency (TAB165)

O=C(O)c1ccccc1C(c1ccc(O)cc1)c1ccc(O)cc1
inactive: activity change, negative = cytotoxicity [2] 8.62% | outcome [11] | Potency [12]

c1ccc2scnc2c1
inactive: activity change, negative = cytotoxicity [8] -2.55%

Cc1c(N=C=O)cccc1N=C=O
inactive: Potency [13] > 92 µM | Potency [1] > 92 µM | activity change, negative = cytotoxicity [8] -2.52% | Potency [9] | activity change, negative = cytotoxicity [2] -3.51% | Potency [3] | Potency [12]

Cc1ccccc1C
inactive: Potency [13] > 92 µM | Potency [1] > 92 µM | Potency [9] | activity change, negative = cytotoxicity [2] -15.1% and 9.28% | Potency [4] | Potency [12]

Nc1ccc(S(=O)(=O)O)cc1
inactive: Potency [13] > 92 µM | Potency [9] | outcome [10] | Potency [12]

COC(=O)CCCCC(=O)OC
inactive: Potency [13] > 92 µM | Potency [3] | outcome [10] | outcome [11]

CO[C@@H]1[C@@H](OC2OC(C)C(OC3CC(C)(O)C(OC(=O)CC(C)C)C(C)O3)C(N(C)C)C2O)[C@@H](CC=O)C[C@@H](C)C(=O)/C=C\C2O[C@H]2C[C@@H](C)OC(=O)C[C@H]1OC(C)=O (some centres not stated)
active: Potency [7] 5.73 µM | Potency (CP250) 10 µM | Potency (P93_24) 8.91 µM | Potency (PAD) 11.2 µM | Potency (TAB113) 12.6 µM
inactive: outcome [5] | Potency [6] | Potency (FAB9) | Potency (PC49)

O=C(O)c1ccc(O)cc1O
inactive: Potency [13] > 92 µM | Potency [1] > 92 µM | activity change, negative = cytotoxicity [8] 7.6% and 11% | Potency [4] | outcome [10] | Potency [12]
